Source: PubChem (National Center for Advancing Translational Sciences (NCATS))
POLH inh – inhibitors of human DNA polymerase eta. Q9Y253. recombinant Pol eta, fluorescent DNA replication assay. Potency, µM (titrated, usually from 114 µM), hits mostly inhibitors. 390,000 tested, 1.2% active. AID 588591
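Fluorescent replication assay: 50 nM final substrate added after a 15 min room-temperature compound preincubation with 10 nM enzyme. Signal taken at 0 min and again at 10 min.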
Pol kappa inh – DNA polymerase kappa (human) inhibition; 400,000 tested, 0.53% active; purified Pol kappa, fluorescent DNA synthesis assay, 10 min; AID 588579; Potency, µM (doses to about 107 µM), usual class: inhibitors
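Pol kappa 10 nM + cpd, 15 min RT; start w/ substrate 50 nM final; fluorescence kinetic read, 0 and 10 min. Neg ctrl: buffer, no enzyme.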
POLI inh – DNA polymerase iota (human) inhibition | 390,000 tested, 1% active | AID 588590 | Pol iota fluorescent replication assay, 10 min | Potency, µM (doses to about 115 µM), actives largely listed as inhibitors | Q9UNA4
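Fluorescent replication assay read twice, at 0 min and 10 min after adding 50 nM (final) substrate. Enzyme (10 nM) and compounds were first incubated 15 min at room temperature; enzyme-free buffer wells were negative controls.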
TDP1 block – TDP1 (human) enzyme inhibition; 350,000 tested, 0.28% active; recombinant TDP1, AlphaScreen DNA substrate cleavage; Potency, µM (highest dose often 130 µM), hits mostly inhibitors; AID 485290; note: nearly all actives have a fitted effect of over 40% in size
Target sequence (Q9NUW8 whole entry, looked up): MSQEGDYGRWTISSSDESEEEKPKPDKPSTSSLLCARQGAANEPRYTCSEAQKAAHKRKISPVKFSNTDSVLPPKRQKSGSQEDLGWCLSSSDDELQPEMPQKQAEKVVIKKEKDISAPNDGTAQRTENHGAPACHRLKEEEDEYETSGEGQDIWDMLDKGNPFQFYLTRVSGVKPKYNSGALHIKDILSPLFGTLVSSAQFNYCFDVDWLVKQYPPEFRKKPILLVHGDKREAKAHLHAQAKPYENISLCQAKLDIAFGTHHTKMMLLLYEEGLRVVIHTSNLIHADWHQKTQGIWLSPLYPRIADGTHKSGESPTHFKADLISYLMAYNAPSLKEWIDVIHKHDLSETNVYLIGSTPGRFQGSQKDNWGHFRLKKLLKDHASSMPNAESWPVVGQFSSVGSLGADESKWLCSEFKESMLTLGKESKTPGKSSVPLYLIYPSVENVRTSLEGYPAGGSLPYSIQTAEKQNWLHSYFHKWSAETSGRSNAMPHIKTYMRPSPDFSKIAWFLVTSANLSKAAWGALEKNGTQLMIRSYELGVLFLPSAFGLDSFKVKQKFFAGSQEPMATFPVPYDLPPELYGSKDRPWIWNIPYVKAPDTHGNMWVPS
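Here, a 5' biotin and 3' phosphotyrosine-FITC DNA oligonucleotide reports Tdp1 activity: intact substrate bridges AlphaScreen beads, while cleavage leaves a 3' phosphate and drops signal. All incubations at room temperature.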
Pol beta inh – inhibitors of human DNA polymerase beta | Pol beta primer extension/strand displacement, fluorescence kinetic | Potency, µM (titrated, usually from 114 µM), usual class: inhibitors | 340,000 tested, 1.3% active
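Reaction started by 50 nM substrate onto compound-treated Pol beta (10 nM, 15 min preincubation, room temperature); plates read at 0 min and 10 min. Normalized concentration-effect data fitted by four-parameter Hill equation.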
Hits are given with their value; i = inactive; ? = inconclusive; nt = no result given; ! = not active in a repeat; [ ] = another dose, or the depositor's remark. Shown are actives, neighbours in structure and some others; about 2.4% of the full set was active somewhere. Calls come from the whole dose curve; as a rule, active = well fitted curve in the direction sought with a large enough effect; inconclusive = small, poorly fitted or top-dose-only effect, or another doubt; inactive = no such curve, though single readings can be large; an effect the other way counts as inactive or inconclusive.

SMILES | POLH inh | Pol kappa inh | POLI inh | TDP1 block | Pol beta inh
CCOc1ccc(CNC(=O)CCCn2c(=O)c3cccn3c3ccc(F)cc32)cc1 | i | i | i | i | i
COCCNC(=O)Cn1cc(S(=O)(=O)Cc2ccccc2Cl)c2ccccc21 | i | i | i | i | i
CCn1c2ccccc2c2cc(/C=N/n3c(-c4cc(C)[nH]n4)n[nH]c3=S)ccc21 | ? | i | ? | i | 50.1µM
Nc1nonc1-c1nc2ccccc2n1CC(=O)N/N=C/c1ccc(-c2ccccc2C(=O)O)o1 | 32µM | ? | ? | nt | 16µM
Cc1ccc(NS(=O)(=O)c2cc3c(cc2N2CCC2)NC(=O)CC3)cc1C | nt | nt | nt | i | nt
O=C(Nc1nnc(COc2ccc(Cl)cc2)s1)c1ccco1 | i | i | i | 79.4µM | i
COc1cc(/C=C2\COC/C(=C\c3cc(OC)c(OC)c(OC)c3)C2=O)cc(OC)c1OC | ? | i | 11µM | i | i
Cc1cccc(N2CCN(C(=O)Cn3nc(Cc4cccnc4)c4ccccc4c3=O)CC2)c1C | i | i | i | i | i
CN1C2C=C3C(C#N)=C(N)C(C#N)(C#N)[C@H](c4c(F)cccc4F)[C@H]3C1CC2 (some centres undefined) | i | i | i | i | i
Cn1c(=O)c2cc(C(=O)NC3CCCCCC3)sc2c2ccccc21 | ? | i | i | i | 8.9µM
CCOC(=O)CN1C(=O)S/C(=C/c2ccc(OC)c([N+](=O)[O-])c2)C1=O | i | i | i | i | i
N#Cc1c(-c2ccco2)c2c([nH]c1=S)CCCC2 | ? | i | 12.6µM | i | 28.2µM
Cc1ccc(CNC(=O)c2c3c(nc4ccccc24)C(=O)N(C2CCCCC2)C3)cc1 | i | i | i | i | i
O=C(O)C1CC=CCC1C(=O)Nc1cccc(F)c1 (centres undefined) | i | i | i | nt | 28.2µM
O=S(=O)(c1ccc2c(c1)OCCO2)N1CCN(S(=O)(=O)c2cc(F)c(Br)cc2F)CC1 | nt | nt | nt | i | nt
CC(NC(=O)/C(C#N)=C/c1ccc([N+](=O)[O-])o1)c1ccccc1 (centres undefined) | 50µM | i | 20µM | i | 40µM
Cc1ccc(CSc2oc(-c3ccco3)nc2S(=O)(=O)c2ccc(Br)cc2)cc1 | i | ? | 56.2µM | i | i
CN1C(=O)C(C)(C)c2cc(S(=O)(=O)N3CCN(c4cccc(Cl)c4)CC3)ccc21 | i | i | ? | nt | 14.1µM
COc1ccc(C(=O)COC(=O)CCNS(=O)(=O)c2ccccc2)c(OC)c1 | ? | i | 50.1µM | i[0.505 µM] | nt
O=C(CCCCn1c(=O)c2ccccc2n(Cc2cccc(F)c2)c1=O)NCc1ccc2c(c1)OCO2 | i | i | i | i | i
N#C/C(=C\c1c(Oc2ccc(F)cc2)nc2ccccn2c1=O)c1nc2ccccc2s1 | i | ? | 20µM | i | ?
CCOC(=O)c1sc(NC(C)=O)nc1C | i | i | i | i | i
S=c1ccss1 | nt | ? | nt | i | nt
COc1cc(/C=C2/C(=O)NN(c3ccccc3)C2=O)cc(Br)c1O | i | i | i | nt | i
CCOC(=O)N1CCN(C(=O)C2CCN(C(=O)c3ccccc3C)CC2)CC1 | 31.6µM | ? | ? | nt | nt
SMILES | POLH inh | Pol kappa inh | POLI inh | TDP1 block | Pol beta inh
Cc1ccccc1OCC(=O)NCC(=O)OCC(=O)c1ccc(-c2ccccc2)cc1 | nt | i | i | i | nt
Cc1nc2ccccc2c(=O)n1NC(=O)c1ccco1 | i | i | i | i | i
Cc1ccc(C)c(N2CCN(CCCNC(=O)Cn3ncc4c5ccccc5n(C)c4c3=O)CC2)c1 | i | i | i | i | i
CCOc1cc(/C=C2\COc3ccccc3C2=O)cc(Br)c1OCC(=O)N(C)C | ? | i | 18µM | i | i
COc1ccc(C2c3c(nc(CCCc4ccccc4)[nH]c3=O)Oc3ccc4ccccc4c32)cc1OC (centres undefined) | nt | nt | nt | i | nt
C=COC(=O)/C=C/C | nt | i | nt | i | nt
COc1ccc(C2Nc3ccccc3C(=O)N2Cc2ccc(-c3ccccc3)cc2)cc1COc1ccc(NC(C)=O)cc1 (centres undefined) | nt | nt | nt | i | nt
CCNc1ccccc1CP(=O)(c1ccccc1)c1ccccc1O (centres undefined) | i | i | 14.1µM | nt | 50.1µM
COc1cc(OC)cc(C(=O)Nc2nc(-c3nnn(-c4ccc(F)c(Cl)c4)c3C)ns2)c1 | i | i | ? | i | 3.16µM
NS(=O)(=O)c1ccc(CNS(=O)(=O)c2cc(C(=O)O)ccc2Cl)cc1 | 20µM | i | ? | nt | ?
O=c1c(O)c(-c2ccccc2)oc2cccc(O)c12 | nt | i | nt | i | nt
NC(=O)COC(=O)c1cc(-c2ccco2)nc2ccccc12 | 45µM | ? | ? | nt | ?
CCc1ccc(CNC(=O)CCc2c(C)nn(-c3ccc(N4CCCCC4)nn3)c2C)cc1 | i | i | i | i | i
CN(C(=S)NC(=O)c1ccc(Cl)cc1)C1CCCCC1 | ? | i | ? | i | 11.2µM
COc1ccc2nc(-c3ccccc3)cc(C(=O)OCC(=O)N3CC(C)OC(C)C3)c2c1 (centres undefined) | 79.4µM | i | ? | nt | nt
COc1cccc(C2=NS(=O)(=O)N(C)C(C(=O)Nc3ccccc3SC)=C2)c1 | i | i | i | i | i
C#CCOCCOCCOCCNc1nc(N2CCN(C(=O)[C@H](Cc3ccc(O)cc3)n3cc([C@@H](N)C(C)CC)nn3)CC2)nc(N2CCN(C(=O)[C@H](Cc3cc4ccccc4[nH]3)n3cc([C@@H](N)Cc4ccc(O)cc4)nn3)CC2)n1 (some centres undefined) | nt | nt | nt | i | i
Cc1cc(N)c2ccccc2[n+]1CCCCCCCCCC[n+]1c(C)cc(N)c2ccccc21 | i | ? | ? | i | 31.6µM
O=C(Nc1ccc(Nc2ccccc2)cc1)c1ccccc1F | i | i | i | nt | i
Cc1ccc2c(/C=C/c3c[nH]c4ccccc34)ccnc2c1C | nt | i | i | nt | nt
O=C(O)C1CC=CCC1C(=O)Nc1ccc2c(c1)OCCO2 (centres undefined) | ? | i | i | nt | 20µM
CCn1c2c(c(=O)n3ncc(C(=O)N4CCN(c5ccc(C(C)=O)cc5)CC4)c13)CN(Cc1ccc(OC)cc1)CC2 | 89.1µM | i | ? | i | ?
O=C(c1cccc(S(=O)(=O)N2CCN(c3ccccc3)CC2)c1)N1CCCCCCC1 | i | i | i | nt | nt
Cc1ccc(NC(=S)NC(=O)c2sc3ccccc3c2Cl)c(C(=O)O)c1 | nt | nt | nt | i | 20µM
Cc1ccc2c(Cl)cc(Cl)c(OCC(=O)NC(=O)NCc3ccco3)c2n1 | i | i | ? | i | ?
O=C(c1ccco1)N1CCN(C(=O)c2cc(-c3ccncc3)nc3ccc(Br)cc23)CC1 | ? | i | i | nt | nt
